Source: PubChem (National Center for Advancing Translational Sciences (NCATS))
A selection: hits, their analogues and other compounds. The true share with any hit is near 11%.
12-hLO inh = qHTS Assay for Inhibitors of 12-hLO (12-human lipoxygenase); Polyunsaturated fatty acid lipoxygenase ALOX12 (Homo sapiens), P18054; purified 12-hLO, xylenol orange hydroperoxide absorbance; Potency, µM (series often up to 57.1 µM), for the others: at the top dose activity change, negative = inhibition, hits mostly inhibitors; hit rate 0.12% among 150,000; active = well fitted curve in the direction sought with a large enough effect; inconclusive = small, poorly fitted or top-dose-only effect, or another doubt; inactive = no such curve, though single readings can be large; an effect the other way counts as inactive or inconclusive; note: potency is the fitted concentration of half-maximal effect; nearly all actives have a fitted effect of over 55% in size
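Xylenol orange chromogenic assay: hydroperoxide from 12hLO oxidises Fe(II), giving red-shifted Fe(III)-XO absorbance. Conditions: 150 nM enzyme, 40 uM arachidonic acid, 25 mM Hepes pH 7.0, 0.01% Triton X-100, 30 min, room temperature.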
HPGD inh = qHTS Assay for Inhibitors of HPGD (15-Hydroxyprostaglandin Dehydrogenase). 15-hydroxyprostaglandin dehydrogenase [NAD(+)] (Homo sapiens), P15428. purified HPGD, NADH fluorescence kinetic, PGE2 substrate. Potency, µM, inactives show at the highest dose activity change, negative = inhibition, most hits filed as inhibitors. hit rate 4.3% among 150,000. AID 894, 2007; note: potency is the fitted concentration of half-maximal effect
Target sequence (P15428 whole entry, looked up): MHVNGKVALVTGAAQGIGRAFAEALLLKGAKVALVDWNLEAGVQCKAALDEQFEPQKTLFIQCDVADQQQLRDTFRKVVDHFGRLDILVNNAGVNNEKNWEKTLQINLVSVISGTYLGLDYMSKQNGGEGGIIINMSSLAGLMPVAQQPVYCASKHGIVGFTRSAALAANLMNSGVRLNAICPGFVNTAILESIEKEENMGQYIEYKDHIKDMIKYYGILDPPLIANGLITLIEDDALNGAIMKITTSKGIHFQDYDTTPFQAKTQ
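NADH formation kinetics: reaction with 30 uM PGE2 and 1 mM NAD+ (final), 20 nM enzyme, Tris-HCl pH 8 with Tween 20, after 15 min compound preincubation at room temperature. Fluorescence change, last versus first of five reads.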
IMPase inh = qHTS Assay for Identifying the Cell-Membrane Permeable IMPase Inhibitors. Inositol monophosphatase 1 (Rattus norvegicus), P97697. CHO-M1 cells, IP1 accumulation, HTRF TR-FRET ratio. inhibition (IP1 accumulation), % at 46.1 µM. 120,000 tested, under 10 active; active = well fitted curve in the direction sought with a large enough effect in the signal ratio, not every such curve was filed as active; inconclusive = small, poorly fitted or top-dose-only effect, or a change in a side signal; inactive = no such curve, though single readings can be large or run the other way; the % refers to the signal ratio;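 note: cells stimulated with carbachol in lithium chloride buffer; plate controls were DMSO basal wells for no effect and reference inhibitor wells for full effect; higher means more IMPase inhibition seen as more IP1 and lower FRET ratio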
Target sequence (P97697 whole entry, looked up): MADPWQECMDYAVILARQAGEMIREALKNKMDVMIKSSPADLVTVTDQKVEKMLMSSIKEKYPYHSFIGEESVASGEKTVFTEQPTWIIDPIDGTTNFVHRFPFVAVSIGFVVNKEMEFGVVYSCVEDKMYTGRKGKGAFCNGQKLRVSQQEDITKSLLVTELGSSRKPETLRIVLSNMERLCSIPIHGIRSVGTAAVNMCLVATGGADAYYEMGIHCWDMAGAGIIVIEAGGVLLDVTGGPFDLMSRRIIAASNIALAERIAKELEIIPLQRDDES
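In this qHTS, compounds (final up to 46 uM) act on CHO-M1 cells that are then activated through the M1 receptor with carbachol, in pH 7.4 buffer containing 50 mM LiCl, for 30 min. IP1 accumulation is quantified by the IP-One immunoassay.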
PNC assembly inh = High Content Assay for Compounds that inhibit the Assembly of the Perinucleolar Compartment; AID 2417, 2010; PC3M PTB-GFP, PNC prevalence imaging, 16 h; hits give low values; hit rate 3.1% among 140,000; activity change (PNC), negative = inhibition, % at 10 µM;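 active = readout at or below -70, meaning at least 70% loss of cells showing the perinucleolar compartment, a nuclear body marking cancer cells; inconclusive = readout between -30 and a set limit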;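 note: plate controls were DMSO wells for no effect and camptothecin positive control wells for full effect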
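PC3M cells stably expressing PTB-GFP, 750–1000 cells/well, treated 16 h at 37 °C with compound (23 nl of library stock), in duplicate. After paraformaldehyde fixation and Hoechst stain, imaged at 20x; PNC prevalence scored by image analysis.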
ALDH1A1 block = qHTS Assay for Inhibitors of Aldehyde Dehydrogenase 1 (ALDH1A1) | Aldehyde dehydrogenase 1A1 (Homo sapiens), P00352 | Purified ALDH1A1, NADH fluorescence, propionaldehyde substrate | Potency, µM (highest dose often 75.3 µM), for inactives: at the highest dose activity, negative = inhibition, most hits filed as inhibitors | hit rate 7.3% among 220,000;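 note: potency is the fitted concentration of half-maximal effect; plate controls were no enzyme wells and a reference inhibitor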
IMPase Li cell = qHTS Assay for Identifying the Cell-Membrane Permeable IMPase Inhibitors: Potentiation with Lithium; hit rate 0.35% among 210,000; Potency, µM (titrated, usually from 59.4 µM), without a hit: at the top dose activity, negative = IMPase inhibition, most hits filed as inhibitors; CHO-M1 cells, IP1 TR-FRET (IP-One), carbachol + lithium; active = well fitted curve in the direction sought with a large enough effect; inconclusive = small, poorly fitted or top-dose-only effect, or another doubt; inactive = no such curve, though single readings can be large; an effect the other way counts as inactive or inconclusive;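 note: IP1 builds up when IMPase is blocked and the TR-FRET signal falls; potency is the fitted concentration of half-maximal effect; plate controls were basal vehicle for no effect and high inhibitor control for full effect; nearly all actives have a fitted effect of over 50% in size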
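Readout is a homogeneous TR-FRET IP1 immunoassay (Ex 320, Em 665 and 620), where raised cytosolic IP1 lowers signal. Cells were CHO-M1 treated 30 min at 37C with test compounds plus a little lithium; AC50 values came from Hill-equation fitting.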
* = called active by the depositor; ? = inconclusive; . = no result given; ! = not active in a repeat; [ ] = dose if it differs, or a comment. Unless noted, calls come from the whole dose curve; as a rule, active = well fitted inhibition curve with a large enough effect (not every such curve was filed as active); inconclusive = small, poorly fitted or top-dose-only effect, or another doubt; inactive = no such curve, though single readings can be large or run the other way. Unless noted, % is set by controls: 0 for no effect and ±100 for the full control effect.

SMILES	12-hLO inh	HPGD inh	IMPase inh	PNC assembly inh	ALDH1A1 block	IMPase Li cell
CC(C)CON=O	2%	-1%	.	.	32µM*	-7%
Cc1cc(C=C2C(=O)NC(=S)NC2=O)c(C)n1C1CCCC1	.	.	.	.	7.1µM*	12%
Cc1cc(/C=C2\C(=O)NC(=O)N(c3ccc(Cl)cc3)C2=O)c(C)n1-c1sc2c(c1C#N)CCCC2	-9%	10µM*	10	51	0.25µM*	15%
C=C(C)C1Cc2c(ccc3c2OC2COc4cc(OC)c(OC)cc4C2C3=O)O1 (centres undefined)	0%	?	.	.	?	18%
CCc1nc2ccccc2c(=O)n1-c1ccccc1[N+](=O)[O-]	0%	-9%	6	31	?	7%
Cc1ccc(OCC(=O)N2CCN(C)CC2)c(Br)c1	4%	9%	11	-11	6%	5%[38.3 µM]
CC(C)n1c(/C=C\[C@@H](O)C[C@@H](O)CC(=O)O)c(-c2ccc(F)cc2)c2ccccc21	-3%[25.6 µM]	-13%	2[20.6 µM]	.	?	-5%
c1csc(-c2nnc(Cc3cccc4ccccc34)o2)c1	-4%	18µM*	-3	-23	-3%	4%
C=C(C)[C@H]1CN[C@H](C(=O)O)[C@H]1CC(=O)O	0%[0.00818 µM]	16µM*!	.	.	20µM*!	6%
O/N=C/c1c[nH]c2ccccc12	-5%	7.1µM*	-2	?	8%	26%[38.3 µM]
Cc1ccc(C)c(OCC(=O)N2CCCN(C)CC2)c1	2%	-1%	4	-112*	1%	1%
CC/C(=C(\c1ccccc1)c1ccc(OCCN(C)C)cc1)c1ccc(O)cc1	-8%	-10%	.	.	?	-2%
CCc1cccc(NC(=O)Cn2c(=O)oc3cc(S(=O)(=O)N4CCOCC4)ccc32)c1	-2%	-16%	4	0	?	4%[38.3 µM]
C#CCN1C(=O)C2(C(C#N)=C(N)OC(C)=C2C(=O)OCc2ccccc2)c2ccccc21 (centres undefined)	-16%	-15%	10	-13	0.79µM*	3%[38.3 µM]
Cc1cc(C=C2C(=O)N(C)C(=S)N(C)C2=O)c(C)n1C1CCCCC1	-11%	-10%	7	?	?	-6%[38.3 µM]
Cc1nc2ccc(Nc3nc4cc(S(=O)(=O)N5CCOCC5)ccc4o3)cc2s1	-2%	8.9µM*	13	?	3.5µM*	5%[38.3 µM]
CCOC(=O)C1=C(C)OC(N)=C(C#N)C12C(=O)N(C)c1ccccc12 (centres undefined)	0%	-7%	6	63	6%	-5%[38.3 µM]
Cc1c([C@@H](C)C2NC[C@H](C)C[C@@H]2O)ccc2c1C[C@@H]1[C@H]2CC=C2C[C@@H](O)CC[C@@]21C (some centres undefined)	.	-11%	.	.	-2%[13.5 µM]	6%
O=[N+]([O-])c1ccccc1-c1ccccc1	-4%	-11%	.	.	?	13%
N=C(N)SCc1ccc(Cl)c2ccccc12 (tested in a mixture with another compound)	-1%[11.4 µM]	4.5µM*!	.	.	-1%[13.5 µM]	-3%
Cc1sc(-n2c(C)cc(C=C3C(=O)NC(=O)NC3=O)c2C)c(C#N)c1C	0%	-29%	1	24	0.63µM*	-4%
COC(=O)[C@@H]1[C@@H](O)[C@@]2(O)c3c(OC)cc(OC)cc3O[C@@]2(c2ccc(OC)cc2)[C@H]1c1ccccc1	.	.	.	.	9%[13.5 µM]	.
COc1ccc(C(C#N)N2CCOCC2)cc1 (centres undefined)	0%	3%	?	28	35µM*	2%
OC1(c2ccc(F)cc2)CC2CCC(C1)N2Cc1nnnn1C1CCCC1 (centres undefined)	-5%	-2%	5	-7	2µM*	1%[38.3 µM]
COC(=O)/C=C/C(=O)N[C@@H]1CC[C@@]2(O)[C@H]3Cc4ccc(O)c5c4[C@@]2(CCN3CC2CC2)[C@H]1O5	.	.	.	.	-8%	38%
